Several values for one entry are separate records, joined by “and”; a condition that tells them apart may be missing. Equal entries are not always repeated. Inconclusive results are not listed. Unmarked numbers belong to inactive results. Activity calls are given as the source filed them. The call rests on the fitted dose curve.
Potency means the concentration at half of the fitted maximal effect.

This test in a line: Cell Viability - SK-N-SH (AID 435).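 Further: compound exposure lasted 40 h at 37 °C.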 Particulars: SK-N-SH neuroblastoma cell viability qHTS. The text has this:
NIH Chemical Genomics Center [NCGC]
NIH Molecular Libraries Screening Centers Network [MLSCN]
National Institutes of Environmental Health Sciences [NIEHS]
National Toxicology Program [NTP]
We have developed a 1536-well cell-based assay for quantitative high throughput screening (qHTS) against a number of cell lines to determine in vitro cytotoxicity of small molecules. This particular assay uses the SK-N-SH cell line which is derived from human neuroblastoma.
NCGC Assay Protocol Summary:
The CellTiter-Glo luminescent cell viability assay (Promega) is a homogeneous method to measure the number of viable cells in culture. The end point readout of this assay is based on quantitation of intracellular ATP, an indicator of metabolic activity, using the luciferase reaction. Luciferase catalyzes the oxidation of beetle Luciferin to oxyluciferin and light in the presence of ATP. The luminescent signal is proportional to amount of ATP present.
Using the CellTiter-Glo luminescent cell viability assay, the amount of cellular ATP was measured in the SK-N-SH cell line with complete culture medium following compound treatment for 40 hours. The assay was performed in opaque white Kalypsys 1536-well plates. In the screen, tamoxifen and doxorubicin were used as positive controls. Library compounds were measured for their ability to cause acute toxicity in the cell line, as reflected by a decrease in intracellular ATP levels, in a concentration-dependent manner. Data were normalized to the controls for basal activity (DMSO only) and 100% inhibition (100 uM tamoxifen). AC50 values were determined from concentration-response data modeled with the standard Hill equation.
qHTS protocol fo CellTiter Glo SK-N-SH cellular assay
[Step] [Parameter] [Value] [Description]
1. Reagent; 5 uL; 1500 SK-N-SH cells/well
2. Time; 5 hr; 37 °C incubation
4. Controls; 23 nL; Tamoxifen 0.34 uM to 100 uM & Doxorubicin 0.02 nM to 100 uM
5. Time; 40 hr; 37 °C incubation
6. Reagent; 5 uL; CellTiter Glo reagent
7. Time; 20 min; Room Temperature
8. Detection; Luminescence; Viewlux plate reader
Keywords: cell viability, cytotoxicity, SK-N-SH cell line, luminescence, NTPHTS, NTPHTS_NCGC, NIEHS, EPA, DSSTox, MLSMR, MLSCN, NIH Roadmap, qHTS, NCGC
(qHTS replaces the single test concentration by a dilution series.)
As to `Nc1ccccc1C(=O)OCCc1ccccc1`, the Potency was greater than 92 µM.

Turning to `Cc1ccc2ccccc2c1C`, the Potency was greater than 92 µM.

For the compound `CCCCCCCCn1sccc1=O`, the Potency is 14.2 µM (active).

`O=C(CCl)c1ccccc1`: the Potency was 15.4 µM (active).

In the case of `O=C1C2(Cl)C3(Cl)C4(Cl)C(Cl)(Cl)C5(Cl)C3(Cl)C1(Cl)C5(Cl)C24Cl` (configuration not stated), the Potency is 33.3 µM (active) and 51.3 µM (active).

`C[C@@H]1CC[C@@]2(OC1)O[C@H]1[C@@H](O)[C@H]3[C@@H]4CC[C@H]5C[C@@H](O[C@@H]6O[C@H](CO)[C@H](O[C@@H]7O[C@H](CO)[C@@H](O)[C@H](O[C@@H]8OC[C@@H](O)[C@H](O)[C@H]8O)[C@H]7O[C@@H]7O[C@H](CO)[C@@H](O)[C@H](O[C@@H]8O[C@H](CO)[C@@H](O)[C@H](O)[C@H]8O)[C@H]7O)[C@H](O)[C@H]6O)[C@H](O)C[C@]5(C)[C@H]4CC[C@]3(C)[C@H]1[C@@H]2C`: the Potency is 28.5 µM (active).

With `N#CSCSC#N`, the Potency is 14 µM (active).

For `C#CCO`, the Potency is greater than 92 µM.

Consider `O=C(O)C1C(C(=O)O)C2(Cl)C(Cl)=C(Cl)C1(Cl)C2(Cl)Cl` (configuration not stated), for which the Potency was greater than 92 µM.

For the compound `COP(=O)(OC)O/C(=C\Cl)c1cc(Cl)c(Cl)cc1Cl`, the Potency is 33.5 µM (active).

For `[CH3][Hg][Cl]`, the Potency is 17.4 µM (active).

Consider `O=[N+]([O-])c1ccccc1Cl`, for which the Potency was greater than 92 µM.

`Clc1ccc(C(c2ccc(Cl)cc2)C(Cl)Cl)cc1`: the Potency is 43.5 µM (active).

Regarding `Cc1ccc(O)cc1C`, the Potency was greater than 92 µM.

Turning to `Oc1c(Br)c(Br)c(Br)c(Br)c1Br`, the Potency is 57 µM.

Consider `FC(F)(F)c1ccc(Cl)cc1`, for which the Potency was greater than 92 µM.

For the compound `CN(C)c1ccc(N=O)cc1`, the Potency was 7.28 µM (active).

With `Oc1c(Cl)cc(Cl)cc1Cl`, the Potency was greater than 92 µM.

Take `N#CC(Cl)Cl`: the Potency is greater than 92 µM.

`O=[N+]([O-])c1cc(C(F)(F)F)cc([N+](=O)[O-])c1Cl`: the Potency was greater than 92 µM.

For the compound `OC(c1ccc(Cl)cc1)(c1ccc(Cl)cc1)C(Cl)(Cl)Cl`, the Potency is greater than 92 µM.

In the case of `c1ccc2cc3c(cc2c1)-c1cccc2cccc-3c12`, the Potency was greater than 92 µM.

For the origin of these results see PubChem BioAssay (NCATS).
